# Data as given in PubChem BioAssay AID2540 (Sanford-Burnham Center for Chemical Genomics, 2010).
# Screen size: about 330,000 compounds; about 4,100 (1.2%) were called active. What follows is part of a selection rich in actives, with near analogues and random picks from the rest. Values without a mark were called inactive. Rule as the data show it: active = inhibition above about 50%; inactive = the rest.
# Molecular target: Sentrin-specific protease 8 (Homo sapiens) (UniProt Q96LD8)
# Experiment: blockers of human SENP8 peptidase activity – biochemical, luminescence, primary screen (AID 2540)
# Conditions: purified SENP8, Z-RLRGG-aminoluciferin cleavage, at 10 µM, hits give high values
# Chain of Sentrin-specific protease 8 (Homo sapiens) (Q96LD8 whole entry, looked up): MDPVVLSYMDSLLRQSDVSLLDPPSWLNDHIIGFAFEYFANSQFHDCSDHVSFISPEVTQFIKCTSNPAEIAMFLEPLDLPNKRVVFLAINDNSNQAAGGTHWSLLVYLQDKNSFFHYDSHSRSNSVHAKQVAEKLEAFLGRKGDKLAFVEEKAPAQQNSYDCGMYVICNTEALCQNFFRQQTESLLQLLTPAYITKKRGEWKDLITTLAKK
row,SMILES,inhibition
1,CC(C)n1cnc2c(NCc3ccccc3)cc(OCC3CCN(C)CC3)cc21,44.5%
2,N#Cc1c(N2CCCCC2)nc(N)c2c(N)nc(SCC(=O)O)cc12,70.8% (active)
3,O=c1oc2cc(O)ccc2cc1-c1ccc(F)cc1,95.4% (active)
4,N/C(=N\OC(=O)CC1CCCCC1)c1ccccc1,18.2%
5,COc1ccc(/C=C2/SC(=O)N(CCCCCC(=O)Nc3ccccc3C(=O)O)C2=S)cc1,50.3% (active)
6,CN(Cc1nc2ccccc2s1)C(=O)c1ccc(F)cc1,-4.17%
7,Cc1cc(Nc2cc(N3CCN(C)CC3)nc(Sc3ccc(NC(=O)C4CC4)cc3)n2)n[nH]1,-3.96%
8,CCOC(=O)C1=C(NC(=S)NC(=O)c2ccccc2)c2ccccc2CC1(C)C,-5.5%
9,Cc1ccc(-c2nc(-c3ccncc3)no2)c(C)c1,42.8%
10,Cc1cc(N=Nc2ccc3ccccc3c2)ccc1O,95.5% (active)
11,O=C(Nc1ccccc1)c1cc2ccccc2[nH]1,72% (active)
12,COc1ccc(N2C(=O)CCC(C(=O)Nc3ccccn3)C2c2ccc(OC)c(OC)c2)cc1 (centres undefined),-4.67%
13,Cc1ccc(CNC(=O)CCNS(=O)(=O)c2ccc(Br)s2)cc1,-3.11%
14,COc1ccccc1CCNS(=O)(=O)c1cc2c3c(c1)C(C)C(=O)N3CCC2 (centres undefined),-8.53%
15,Cc1nc(NC(=O)c2ccc3c(c2)OCCO3)ccc1Br,74.8% (active)
16,Cc1ccc(NC(=O)c2sccc2C)cc1[N+](=O)[O-],3.23%
17,O=C(NC(=S)N1CCCCC1c1cccnc1)c1ccccc1 (centres undefined),-8.93%
18,O=C(/C=C/NNC(=O)c1cccc(Br)c1)c1ccccc1,-1.09%
19,Cc1ccc2nc(/C(C#N)=C\c3ccc(OC(=O)c4cccs4)cc3)[nH]c2c1,3.01%
20,O=C(CCCCCn1c(=S)[nH]c2ccsc2c1=O)NC1CCCCC1,0.315%
21,CC(C)n1c(COc2ccccc2)nc2ccccc21,-6.45%
22,O=c1c2c(nc3cc(-c4cccc(Cl)c4)[nH]n13)CCCC2,61.8% (active)
23,CC(=O)c1cnn(-c2cc(Oc3ccc(F)cc3)ncn2)c1C,9.6%
24,COCCN(CCOC)S(=O)(=O)NC[C@H]1O[C@@H](n2cnc3c(N)ncnc32)[C@H](O)[C@@H]1O,3.39%

row,SMILES,inhibition
1,COc1ccc(-c2cn3ccc(C)cc3n2)cc1,95.5% (active)
2,CCN(C(=O)COC(=O)CCC(=O)c1cccs1)C1CCCCC1,-2.61%
3,COc1ccc(-c2csc(NC(=O)COC(=O)Cc3ccc(Cl)cc3Cl)n2)cc1,2.3%
4,O=C(Nc1cc2c3c(c1)CC(=O)N3CCC2)c1ccccc1F,3.3%
5,CCOc1ccc(NC(=S)N2CCC(NC(=O)c3ccccc3)CC2)cc1,-6%
6,CSCCC(NC(=O)COc1ccccc1)C(=O)OCCOc1ccc(Br)cc1 (centres undefined),-20.5%
7,COc1ccc(N2CCN(C(=O)CNS(=O)(=O)c3ccc(C)c(C)c3)CC2)cc1,-6.38%
8,O=[N+]([O-])c1ccc2c(c1)Nc1nc3ccccc3nc1N2,-4.07%
9,CC(=O)Oc1ccc(-c2nc3c(C)cccc3c(=O)o2)cc1,-1.45%
10,COc1ccc(C(=O)OCC(=O)c2cc(C)n(CC3CCCO3)c2C)cc1[N+](=O)[O-] (centres undefined),-17.7%
11,CCCCNC(=O)N1CCN(S(C)(=O)=O)CC1,-11%
12,N#C/C=C1\Sc2ccccc2C(=O)N1CC(=O)N1CCN(S(=O)(=O)c2ccccc2)CC1,-2.48%
13,CCN(CC)c1ccc(S(=O)(=O)N2CCCCC2)cc1NC(=O)C1=COCCO1,-1.53%
14,C/C(=N\NC(=O)c1ccc(C)cc1)C1C(=O)c2ccccc2C1=O,86.8% (active)
15,CC(C)[C@@H]1NC(=O)c2cc([N+](=O)[O-])cc(I)c2NCCC[C@@H](C(=O)NC(CC(=O)O)C(N)=O)NC(=O)[C@H](CO)NC1=O (some centres undefined),3.05%
16,CC(=O)Nc1ccc(S(=O)(=O)N2CCn3cccc3C2C)cc1 (centres undefined),-4.04%
17,O=C(Nc1ccccc1)c1ccc2c(c1)OCCCO2,75.9% (active)
18,Cc1cccc(CN2CCC(CNC(=O)Nc3ccc(F)c(Cl)c3)CC2)c1,-1.33%
19,O=[N+]([O-])c1c(NCCO)cc(Sc2nc3ccccc3s2)c2nonc12,85% (active)
20,CSc1ccc(/C=N\NC(=O)CC(=O)NC(C)C)cc1,5.31%
21,COc1ccc2c(c1)C=CC1(O2)N(CCO)c2ccccc2C1(C)C (centres undefined),0.788%
22,C=CCN(C(=O)Nc1ccc2c(c1)nc(C)n2C)c1ccccc1,0.305%
23,Cc1ccccc1N1CC(c2nc3ccccc3[nH]2)CC1=O (centres undefined),2.73%
24,c1ccc(-n2nc3ccccc3n2)cc1,-19.2%

row,SMILES,inhibition
1,Cn1ncc(Br)c1C(=O)NCc1cccs1,-2.84%
2,Cc1ccc(-n2[nH]c(C)c(/C=N/NC(=O)c3cccc([N+](=O)[O-])c3)c2=O)cc1C,-5.78%
3,CC1(C)CCSC(/C=C/c2ccccc2)=N1,-3.81%
4,Cc1ccc(-c2cn3cc(C)ccc3n2)cc1,84.7% (active)
5,COc1cc(C(=O)NCC2(c3ccccc3)CCCC2)ccc1OC(C)C,1.28%
6,CCCn1c(SCC(=O)c2ccc3c(c2)OCCO3)nnc1C(C)C,1.93%
7,Cc1cnc(NC(=O)c2ccccn2)s1,66.9% (active)
8,CC(C)[C@H](NC(=O)N1CCn2c1nc1ccccc12)C(=O)NC1CC1,-8.07%
9,Cc1noc(C)c1COC(=O)COc1ccc(-c2ccccc2)cc1,-5.47%
10,S=c1[nH]nc(-c2cc(-c3ccccc3)n[nH]2)n1/N=C/c1c2ccccc2cc2ccccc12,-9.93%
11,NNC(=O)c1cnn(-c2ccccc2)c1C(F)(F)F,-1.96%
12,O=C(CCN1C(=O)c2ccccc2C1=O)NNC(=O)c1ccc(Cl)cc1Cl,-11.3%
13,CCC1Nc2ncnc(N3CCN(c4ccccc4)CC3)c2N(Cc2ccc(Cl)cc2)C1=O (centres undefined),-14%
14,O=C(Nc1nnc(C2CC2)s1)c1cc(Cl)sc1Cl,-4.61%
15,Cc1ccc(O)c(NC(=S)NC(=O)COc2ccc(Br)cc2)c1,-5.01%
16,COc1ccc(-n2nnnc2CNC(=O)c2ccc3ccccc3c2)cc1,-10.6%
17,COc1ccccc1-n1c(-c2cc(-c3ccco3)[nH]n2)n[nH]c1=S,3.44%
18,Cc1csc(SCC(=O)Nc2sccc2C#N)n1,92.7% (active)
19,CC(NC(=O)c1cc2cc(Cl)ccc2oc1=N)c1ccccc1 (centres undefined),-6.62%
20,COc1cccc(C(=O)Nc2nnc(S(=O)(=O)N3CCCCC3)s2)c1,-11%
21,CCCC(C(=O)n1nc(C)cc1C)C(NS(=O)(=O)c1ccc(C)cc1)c1ccccc1 (centres undefined),-2.3%
22,CCOc1ccc(C(=O)CCN2CCOCC2)cc1,-4.08%
23,Cc1ccsc1C1C(C#N)=C(N)OC2=C1C(=O)CC(C)C2 (centres undefined),-10.3%
24,O=S1(=O)CC/C(=N\Nc2ccc(F)cc2)c2ccsc21,-11.5%

row,SMILES,inhibition
1,CCN(CC)CCn1c2c(c(SCC(=O)Nc3nc4ccccc4s3)nc1=O)CCCC2,3.66%
2,Cc1c(-c2ccccc2)n[nH]c1C(=O)N=Nc1c(O)[nH]c2ccccc12,21.6%
3,CCn1c(SCC(=O)NC2CC2)nnc1-c1ccccc1OC,-9.1%
4,CCOC(=O)N1CCN(C(=O)Cn2cnc3ccccc3c2=O)CC1,-8.63%
5,C=CCOc1ccc(/C=C2\SC(=S)N(CCC(=O)O)C2=O)cc1,97.6% (active)
6,CC(C)C(=O)Nc1ccc(C(=O)NNC(=O)c2cccs2)cc1,-0.29%
7,c1c2c(cc3sc(N4CCCCC4)nc13)OCCO2,96.5% (active)
8,CN1CCC(N(C)S(=O)(=O)c2ccc(NC(=O)c3cccc(C#N)c3)cc2)CC1,-1.55%
9,CC(=O)NCCC(=O)Nc1nc(-c2ccc3c(c2)OCCO3)cs1,-10.2%
10,COc1cc(NC(=S)NCCSc2ccc(C)cc2)cc(OC)c1,-1.13%
11,COc1cc(/C=N/Nc2nc3ccccc3s2)ccc1O,76% (active)
12,Cc1ccc(NC(=O)c2ccc(S(=O)(=O)NCC3CCCO3)cc2)cc1C (centres undefined),9.11%
13,O=C(Nc1sc2c(c1-c1nc3ccccc3[nH]1)CCCC2)C1CC1,-0.363%
14,Cc1cccc(C2=N/C(=C/c3cccs3)C(=O)O2)c1,-4.38%
15,Cc1cc(C)c(NC(=S)N2CCCC2C(=O)O)c(C)c1 (centres undefined),-2.97%
16,CC/C(Cc1ccccc1)=N/NC(=O)CCn1nnc2ccccc21,2.91%
17,N#Cc1ccc(OCc2nnc(-c3ccc([N+](=O)[O-])cc3)o2)cc1,7.85%
18,Cc1cc(C(F)(F)F)nn1CC(=O)N1CCCC1,-6.86%
19,Cc1oc(-c2cccc(Cl)c2)[n+]([O-])c1C,-7.45%
20,CC(C)(C)NC(=O)CN(Cc1cccs1)C(=O)CNS(=O)(=O)c1ccccc1,2.68%
21,Cc1ccc(S(=O)(=O)N2CCCCC2)cc1C(=O)N1CCN(CCO)CC1,4.2%
22,Cc1ccc(/C=C2/SC(=S)N(CCC(=O)NCCCN3CCOCC3)C2=O)cc1,-1.52%
